Rtt109 Vps75: inhibitors of C. albicans Rtt109/Vps75 HAT, primary screen, biochemical, ThioGlo CoA-SH fluorescence, plate reader; AID 540336, 2011; hit rate 0.16% among 330,000; purified Rtt109/Vps75, 4 h; inhibition, % at 34.9 µM;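 active = inhibition of at least 50% in every replicate; inconclusive = best replicate reaches 50% inhibition but some replicates fall short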
HGIII-sPLA2 inh: human group III sPLA2 inhibitors, primary screen, biochemical, QFRET, BODIPY PC-A2 liposome substrate. hit rate 0.56% among 370,000. QFRET BODIPY PC-A2 liposome hydrolysis, fluorescence. inhibition, % at 12.2 µM;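 active = inhibition above mean plus 3 SD of compounds lying within the high and low control bounds, cut at about 19% in these data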;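 note: 0% = median of test compound wells and 100% = no enzyme DMSO wells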
ABHD5 PLIN5 PPI: ABHD5-PLIN5 interaction inhibitors, primary screen, cell lysate, split luciferase complementation, luminescence. Perilipin-5 (Homo sapiens) + 1-acylglycerol-3-phosphate O-acyltransferase ABHD5 (Homo …. Split G. princeps luciferase complementation, 4 h. inhibition, % at 4 µM. hit rate 0.78% among 360,000;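 active = inhibition above the mean inhibition across every tested compound plus 3 SD, cut at about 22% in these data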;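 note: 0% = DMSO only wells and the 100% control is not disclosed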
DAGLB inhibitor: DAGLB lipase inhibitors, primary screen, biochemical, fluorescence, HTS; HEK293T DAGLB membrane lysate, EnzChek fluorogenic substrate; inhibition, % at 5.17 µM; hit rate 0.059% among 340,000; Diacylglycerol lipase-beta (Homo sapiens), Q8NCG7; in the data active = inhibition above about 34%;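 note: 0% = enzyme with vehicle and 100% = wells lacking enzyme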
Target sequence (Q8NCG7 whole entry, looked up): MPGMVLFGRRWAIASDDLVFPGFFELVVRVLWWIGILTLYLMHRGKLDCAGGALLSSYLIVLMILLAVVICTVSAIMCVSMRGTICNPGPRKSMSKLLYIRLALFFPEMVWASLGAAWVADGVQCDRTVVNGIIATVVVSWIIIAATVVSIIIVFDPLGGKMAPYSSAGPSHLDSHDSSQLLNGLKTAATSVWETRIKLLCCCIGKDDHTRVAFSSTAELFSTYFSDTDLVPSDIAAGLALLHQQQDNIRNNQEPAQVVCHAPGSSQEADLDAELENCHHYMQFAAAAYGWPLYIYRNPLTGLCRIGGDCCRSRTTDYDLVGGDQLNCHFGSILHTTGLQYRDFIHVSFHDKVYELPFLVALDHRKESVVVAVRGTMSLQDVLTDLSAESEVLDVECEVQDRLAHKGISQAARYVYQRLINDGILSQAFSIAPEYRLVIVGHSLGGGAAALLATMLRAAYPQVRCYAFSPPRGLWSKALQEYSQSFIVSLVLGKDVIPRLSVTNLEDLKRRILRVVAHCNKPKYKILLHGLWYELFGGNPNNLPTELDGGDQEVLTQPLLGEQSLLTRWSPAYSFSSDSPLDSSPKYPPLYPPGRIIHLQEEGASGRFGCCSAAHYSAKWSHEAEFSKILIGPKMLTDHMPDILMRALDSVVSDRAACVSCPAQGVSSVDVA
H9c2 protect: cardioprotection against H2O2-induced cell death, primary screen, uHTS, H9c2 cells, ATPLite luminescence; hit rate 0.63% among 360,000; H9c2 cardiomyocytes, H2O2 injury protection, 2 h; protection from H2O2 cell death, % at 20 µM;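 active = compounds giving at least 50% protection of heart cells from peroxide-induced death in the single-dose screen, raw or plate-pattern-corrected value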;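 note: 0% = DMSO wells with peroxide and 100% = DMSO wells without peroxide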
Myeloid diff MLP: induction of myeloid progenitor differentiation, primary screen, cell-based, flow cytometry, MLPCN library; ER-HoxA9 myeloid progenitors, lysozyme-GFP differentiation; calls only at 10 µM; hit rate 1% among 360,000;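 active = normalized GFP-positive differentiation at or above the plate's own cutoff, the solvent-only control mean plus 3 SD; inconclusive = no clear call, values can overlap the other calls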;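 note: cells exposed to compound for four days before flow analysis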
* marks the source's active call; other numbers are inactive results; i = inactive; ? = inconclusive; · = no result given; + = active, no number; ! = repeats disagree. Shown are actives, neighbours in structure and some others; about 2.9% of the full set was active somewhere.

SMILES	Rtt109 Vps75	HGIII-sPLA2 inh	ABHD5 PLIN5 PPI	DAGLB inhibitor	H9c2 protect	Myeloid diff MLP
Cc1ccc(Cl)cc1N1CCN(C(=O)c2cc3c(=O)n(C)c4ccccc4c3n2C)CC1	-1	1	-5	1	10	+
CCN(CC)C(=O)c1cccc(NC(=O)CC23CC4CC(CC(C4)C2)C3)c1	14	-5	6	-2	-1	+
COC(=O)CC1SC(=O)NC1=Nc1ccc(O)cc1 (centres undefined)	-3	0	6	3	0	i
O=C(COC(=O)Cc1n[nH]c(=O)c2ccccc12)NNC(=O)c1ccc(Br)cc1	-1	-22	-1	0	53*	i
Cc1cccn2c(=O)c(/C=C(\C#N)C(=O)NCc3ccco3)c(N3CCCCC3)nc12	19	-2	2	2	12	+
COc1cc(-c2cc(C(=O)Nc3ccccc3N3CCOCC3)c3ccccc3n2)cc(OC)c1OC	-5	0	-3	-3	89*	i
COc1ccc(C2C(C(=O)c3ccco3)=C(O)C(=O)N2CCN2CCOCC2)cc1 (centres undefined)	-1	-4	-3	0	6	i
Cc1ccc(-c2n[nH]c(=O)c3ccccc23)cc1S(=O)(=O)NCCO	0	2	2	1	76*	i
O=C(CN1CCN(S(=O)(=O)c2ccc(F)cc2)CC1)Nc1ccnn1C1CCCC1	1	7	2	0	-8	i
COc1cccc(CC2(CO)CCCN(Cc3ccccc3-c3ccco3)C2)c1 (centres undefined)	·	-8	4	-6	-3	i
COc1ccc(C2=NOC(Cn3nc(C(=O)NCc4cccs4)cc3-c3ccccc3)C2)cc1 (centres undefined)	-1	-8	5	-1	10	i
N#Cc1c(-c2ccccc2F)cc(C2CC2)nc1SCC(=O)c1cccs1	2	-12	-1	-8	-7	+
CC[N+]1=C(C)C(C)(C)c2cc(C)ccc21	6	12	4	2	-19	+
CCOc1ncccc1C(=O)Nc1cccc(-c2nc3cccnc3s2)c1	-5	7	7	-9	64*	i
CCC(C)(C)n1nnnc1CN(Cc1ccco1)Cc1cc2cc3c(cc2[nH]c1=O)OCO3	-18	·	23*	-2	28	i
Cn1c(Sc2ccc(C(F)(F)F)cc2[N+](=O)[O-])nnc1-c1ccccc1	-1	2	2	0	-4	i
CC(=O)Nc1c(O)c2ccccc2[nH]c1=O	0	5	-29	1	-1	i
COc1ccc(N=C2S/C(=C\c3ccc(N4CCOCC4)o3)C(=O)N2CCc2c[nH]c3ccccc23)cc1	-1	·	72*	-2	-16	?
CCC(=O)OCCNc1cc(SCCC(=O)OC)c2nonc2c1[N+](=O)[O-]	-2	1	-14	1	54*	i
NC(=O)c1ccc(NC(=O)COc2cccc3c2CCNC3=O)cc1	4	5	8	-2	79*	i
O=S(=O)(NCc1ccccc1)c1ccc(S(=O)(=O)N(Cc2cccs2)CC2CCCO2)cc1 (centres undefined)	3	-11	-7	-3	-3	i
Cc1ccccc1OCC(=O)NNC(=O)Cn1[nH]c(=O)c2ccccc2c1=O	-1	5	5	-1	53*	i
C/C=C/n1ccnc1CC(O)(c1ccccc1)c1ccc(C)cc1 (centres undefined)	60*	-2	5	-3	-6	i
COC(=O)C(Cc1ccccc1)NC(=O)C(CC(C)C)NC(=O)OC(C)(C)C (centres undefined)	7	14	4	-3	2	i
COc1cccc(/C=N/NC(=S)Nc2cccnc2)c1	·	3	-2	0	-5	i
SMILES	Rtt109 Vps75	HGIII-sPLA2 inh	ABHD5 PLIN5 PPI	DAGLB inhibitor	H9c2 protect	Myeloid diff MLP
O=C1N/C(=N/N=C/c2ccccc2O)SC1Cc1ccc(F)cc1 (centres undefined)	-3	-5	-1	9	4	i
O=S(=O)(Cc1ccccc1)N1CCC(c2nc(-c3cccs3)no2)CC1	4	·	5	-10	2	i
CCCC1CCc2[nH]nc(C(=O)NN)c2C1 (centres undefined)	-4	4	4	-3	-1	i
O=C(CN1CCN(Cc2ccccc2)CC1)Nc1ccc([N+](=O)[O-])cc1C(=O)Nc1ccccc1F	10	-4	9	-1	51*	i
N#Cc1ccc(Oc2ccc(C#N)c(C#N)c2)cc1C#N	-1	4	4	2	-1	i
COc1cc(N2CCCC2)c(OC)cc1/C=C(/C#N)c1ccc(Br)cc1	6	8	-2	-3	-7	+
O=C1C(=C(O)c2ccccc2)C(=O)c2ccccc21	·	4	-29	2	-5	+
O=C(NN=C(Cc1ccccc1)Cc1ccccc1)c1ccc(F)cc1	0	-11	-13	-2	-4	i
CCOC(=O)C1CCC(CN(Cc2ccccc2C)S(=O)(=O)c2ccc([N+](=O)[O-])cc2)CC1 (centres undefined)	3	18	-3	-19	-1	+
CCC(=O)Nc1ccc(C=C(C(C)=O)C(C)=O)cc1	-6	-5	-16	-1	9	i
COc1cc2c(cc1OC)C(c1cc([N+](=O)[O-])ccc1O)NCC2 (centres undefined)	3	-4	1	0	-2	i
Cc1cccc(C)c1Nc1nnc(SCC(=O)NC2CCS(=O)(=O)C2)s1 (centres undefined)	-6	0	1	1	-1	i
CCCn1c(SC(C(=O)Nc2cccc(OC)c2)c2ccccc2)nc2ccccc2c1=O (centres undefined)	4	9	-2	-3	50*	i
CC(C)N1CCN(Cc2ccsc2)CC1CCO (centres undefined)	-10	-1	-6	0	-3	i
COc1ccc(C(=O)N/N=C/c2ccccn2)cc1OC	-7	6	0	0	17	i
O=C(O)CS(=O)(=O)c1ccc(C(F)(F)F)cn1	0	13	1	-2	7	+
CCn1c(NC(=O)/C=C/c2ccc(F)cc2)nc2ccccc21	-14	2	4	-1	74*	i
CCC(C)(C)NC(=O)C(c1ccncc1)N(C(=O)Cn1nnc2ccccc21)c1cc2c(cc1C(C)=O)OCO2 (centres undefined)	-5	2	-4	-1	-6	i
Nc1n[nH]c2ccccc12	-5	8	-1	2	-5	i
COc1ccc(-c2csc(NC(=O)CCn3cnc4ccccc4c3=O)n2)cc1OC	-11	-9	0	2	58*	i
Cc1ccc(-n2nnc3c(=O)n(CC(=O)N4CCCC4)cnc32)cc1	3	·	-4	-2	3	i
Fc1ccccc1CSc1nc2ncccc2[nH]1	-3	3	2	9	-13	i

Source: PubChem BioAssay (several laboratories)
